Percent Effect data for 40 compounds are collected here from ChEMBL document CHEMBL3988442, “University of Dundee, Small-Polar-MMV Screening Library” (2021).

SMILES strings stand for the structures.

The first test has as its target T1, Aspartate--tRNA(Asp/Asn) ligase (Mycobacterium tuberculosis (strain ATCC 25618 / H37Rv)) (UniProt P9WFW3). Also: in the data most compounds retested in dose-response had high values.
T1 sequence (whole entry): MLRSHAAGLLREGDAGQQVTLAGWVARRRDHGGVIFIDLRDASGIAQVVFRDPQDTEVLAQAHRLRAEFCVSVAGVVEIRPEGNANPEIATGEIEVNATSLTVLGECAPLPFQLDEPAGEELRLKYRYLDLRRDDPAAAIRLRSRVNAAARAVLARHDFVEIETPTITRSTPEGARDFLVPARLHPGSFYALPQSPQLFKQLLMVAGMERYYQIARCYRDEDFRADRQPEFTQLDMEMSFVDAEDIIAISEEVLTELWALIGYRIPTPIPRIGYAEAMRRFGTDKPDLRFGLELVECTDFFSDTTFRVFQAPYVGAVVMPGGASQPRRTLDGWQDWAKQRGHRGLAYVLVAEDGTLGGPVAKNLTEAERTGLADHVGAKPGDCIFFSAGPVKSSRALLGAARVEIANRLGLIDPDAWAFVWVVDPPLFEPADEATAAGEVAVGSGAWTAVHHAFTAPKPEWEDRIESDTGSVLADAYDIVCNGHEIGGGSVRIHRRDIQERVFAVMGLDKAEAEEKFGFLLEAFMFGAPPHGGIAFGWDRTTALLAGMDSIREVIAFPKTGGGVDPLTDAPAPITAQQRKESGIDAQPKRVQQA
The experiment in a line: Assay for Asp RNA synthetase-1 from Mycobacterium tuberculosis. Format: functional. On the set-up: scale not given: direction of the effect not stated beside the values. The following applies: 30 µM.
For the compound `Cc1nc(CN2CCCC(NCCOCC(F)(F)F)C2)no1` (stereo not given), the Percent Effect is -8.65%.

Consider `O=C1CC2(CCCCC2)CC(=O)N1CC(O)COCc1ccc(Cl)cc1` (stereo not given), for which the Percent Effect is 0.607%.

`O=C(c1ccn(-c2ccccc2Cl)n1)N1CCSCC1`: the Percent Effect turned out to be 1.45%.

Take `O=C(c1ccsc1)N1CCc2c(CNc3ncccn3)n[nH]c2C1`: the Percent Effect was -0.641%.

With `COc1ccc(-n2ccc(C(=O)NCCN3CCCCC3C)n2)cc1` (stereo not given), the Percent Effect was determined as 4.6%.

For `c1cc(CN2CCN(Cc3cscn3)CC2)cs1`, the Percent Effect is 1.38%.

For `O=C(CCn1cccn1)N1C[C@@H]2CC[C@H](C1)N(Cc1ccccn1)C2=O`, the Percent Effect was 0.301%.

In the case of `O=C(c1ccncc1)N1Cc2ccccc2OC2(CCOCC2)C1`, the Percent Effect is -4.33%.

On to `CCC(NC(=O)C1CCN(S(C)(=O)=O)CC1)c1ccc(OC)c(C)c1` (stereo not given), for which the Percent Effect was -5.17%.

On to `CC(C)n1ncc2cc(NC(=O)N3CCC(N4CCCC4)C3)cnc21` (stereo not given), for which the Percent Effect is -5.1%.

For `NC(=O)c1cc(NC(=O)NCCc2cc(F)cc(F)c2)ccc1F`, the Percent Effect is 4.79%.

Turning to `CCn1cc(CN2CCCN(C(=O)c3sccc3C#N)CC2)cn1`, the Percent Effect came out at 0.257%.

`O=C(Cn1cccnc1=O)NC(Cc1ccsc1)c1ccccn1` (stereo not given): the Percent Effect is -3.14%.

As to `Cc1cnn(C(C)C2CC2)c1NC(=O)c1cnccn1` (stereo not given), the Percent Effect is -3.45%.

Turning to `CCc1nccn1C1CCCN(C(=O)CCCNc2ncccn2)C1` (stereo not given), the Percent Effect is -4.79%.

On to `c1ccc(CCNC2CCc3ncnn3C2)nc1` (stereo not given), for which the Percent Effect stood at 5.83%.

Regarding `O=C(NCc1cccnc1)C1CC(=O)N(CC2CC2)C1` (stereo not given), the Percent Effect is -3.29%.

Take `Cc1cnn(CCNCc2nc(-c3ccccc3Cl)no2)c1`: the Percent Effect was -2.88%.

As to `O=C([C@H]1CCCO1)N1CC[C@H](O)[C@@H]1Cc1ccncc1`, the Percent Effect is -1.01%.

Take `Cc1cnc(C(=O)N2CCc3ncnc(C)c3CC2)cn1`: the Percent Effect came out at 0.251%.

As for `CC(=O)N1[C@H](Cn2cncn2)C[C@@H]2CN(c3ccc(C)nn3)CC[C@@H]21`, the Percent Effect was -1.81%.

In the case of `CCOCC1CC2(CCN(C(=O)c3ccccc3F)CC2)CO1` (stereo not given), the Percent Effect came to 3.1%.

`Cc1ccc(OCCC(=O)NC2CCc3nccn3C2)cc1` (stereo not given): the Percent Effect is -1.56%.

In the case of `CC(C)c1nc(C2CCCN2CC(=O)N2CCNC2=O)no1` (stereo not given), the Percent Effect was 1.61%.

Regarding `COc1cccc(S(=O)(=O)NC(=O)COc2c(C)cccc2C)c1`, the Percent Effect is -3%.

Consider `Cc1nccnc1N1CCC2(CCCN(C3CCOCC3)C2=O)C1` (stereo not given), for which the Percent Effect is -1.21%.

With `O=C(c1ccc(F)cc1)N1C[C@H]2CCC[C@@]2(COCc2ccccn2)C1`, the Percent Effect is 9.3%.

With `O=C(CO)N1CCc2onc(Cn3cccn3)c2C1`, the Percent Effect is -1.21%.

Take `Fc1cccc(CN2CCO[C@H]3[C@@H](OCc4ccccn4)CC[C@@H]32)c1`: the Percent Effect was found to be 0.564%.

On to `O=C(NCCN1CCCCCC1=O)c1n[nH]c(=O)c2ccccc12`, for which the Percent Effect was -3.85%.

For `Cc1nn(C)c(C)c1CCC(=O)N1CCCC1Cn1cccn1` (stereo not given), the Percent Effect is -0.943%.

On to `Cc1cc(C(=O)N2CCC(c3nccn3CCCN(C)C)CC2)no1`, for which the Percent Effect stood at 7.7%.

With `CC(CN1CCC2(CC1)c1nc[nH]c1CCN2S(C)(=O)=O)C(F)(F)F` (stereo not given), the Percent Effect was 2.76%.

For the compound `O=C(c1ccsc1)N1CC(C(=O)N2CCOCC2)C2(CCOCC2)C1` (stereo not given), the Percent Effect is -3.83%.

Turning to `CC1(C)OCC(CNC(=O)c2cnn(-c3ccc(Cl)cc3)c2N)O1` (stereo not given), the Percent Effect is 2.4%.

`CCn1cc(C(=O)NC2CCN(S(C)(=O)=O)CC2)c2ccccc21`: the Percent Effect was -0.607%.

As to `CC1CCCCN1CCNC(=O)c1ccn(-c2ccc(F)cc2)n1` (stereo not given), the Percent Effect came to 3.98%.

As to `COc1cccc(F)c1C(=O)N1C[C@@H](CN(C)CCO)[C@@H](CO)C1`, the Percent Effect was -0.268%.

With `Cc1nc(CN(C)C2CCN(Cc3ccc4c(c3)OCCO4)C2)no1` (stereo not given), the Percent Effect was -4.04%.

`Cc1c(C2CCCN(C(=O)Cc3ccccn3)C2)n2c(nc1=O)CCC2` (stereo not given): the Percent Effect worked out at 2.63%.

The next test has as its target Shiga toxin 2 (Escherichia coli O157:H7) (UniProt P09385+P09386). The experiment in a line: E. coli 0.157:H7 Shiga Toxin SOP - stx2 screening assay. The following applies: 30 µM. On the set-up: scale not given: direction of the effect not stated beside the values. The test is classed as functional.
For `Cc1nc(CN2CCCC(NCCOCC(F)(F)F)C2)no1` (stereo not given), the Percent Effect was -8.56%.

Consider `O=C1CC2(CCCCC2)CC(=O)N1CC(O)COCc1ccc(Cl)cc1` (stereo not given), for which the Percent Effect is 11%.

As to `O=C(c1ccn(-c2ccccc2Cl)n1)N1CCSCC1`, the Percent Effect was 8.96%.

Turning to `O=C(c1ccsc1)N1CCc2c(CNc3ncccn3)n[nH]c2C1`, the Percent Effect is -33.5%.

Consider `COc1ccc(-n2ccc(C(=O)NCCN3CCCCC3C)n2)cc1` (stereo not given), for which the Percent Effect was -18.1%.

As to `c1cc(CN2CCN(Cc3cscn3)CC2)cs1`, the Percent Effect stood at 26.6%.

As to `O=C(CCn1cccn1)N1C[C@@H]2CC[C@H](C1)N(Cc1ccccn1)C2=O`, the Percent Effect was 3.51%.

On to `O=C(c1ccncc1)N1Cc2ccccc2OC2(CCOCC2)C1`, for which the Percent Effect was -1.88%.

With `CCC(NC(=O)C1CCN(S(C)(=O)=O)CC1)c1ccc(OC)c(C)c1` (stereo not given), the Percent Effect was -11.6%.

As to `CC(C)n1ncc2cc(NC(=O)N3CCC(N4CCCC4)C3)cnc21` (stereo not given), the Percent Effect is -51.5%.

Consider `NC(=O)c1cc(NC(=O)NCCc2cc(F)cc(F)c2)ccc1F`, for which the Percent Effect was -82%.

For `CCn1cc(CN2CCCN(C(=O)c3sccc3C#N)CC2)cn1`, the Percent Effect is -4.04%.

Consider `O=C(Cn1cccnc1=O)NC(Cc1ccsc1)c1ccccn1` (stereo not given), for which the Percent Effect was -4.55%.

As to `Cc1cnn(C(C)C2CC2)c1NC(=O)c1cnccn1` (stereo not given), the Percent Effect is -3.84%.

For `CCc1nccn1C1CCCN(C(=O)CCCNc2ncccn2)C1` (stereo not given), the Percent Effect was 8.61%.

For `c1ccc(CCNC2CCc3ncnn3C2)nc1` (stereo not given), the Percent Effect is -16.7%.

As to `O=C(NCc1cccnc1)C1CC(=O)N(CC2CC2)C1` (stereo not given), the Percent Effect is -8.28%.

Take `Cc1cnn(CCNCc2nc(-c3ccccc3Cl)no2)c1`: the Percent Effect is -10.8%.

As for `O=C([C@H]1CCCO1)N1CC[C@H](O)[C@@H]1Cc1ccncc1`, the Percent Effect is 1.58%.

Take `Cc1cnc(C(=O)N2CCc3ncnc(C)c3CC2)cn1`: the Percent Effect was -27.4%.

Take `CC(=O)N1[C@H](Cn2cncn2)C[C@@H]2CN(c3ccc(C)nn3)CC[C@@H]21`: the Percent Effect is -4.03%.

Consider `CCOCC1CC2(CCN(C(=O)c3ccccc3F)CC2)CO1` (stereo not given), for which the Percent Effect stood at 5.12%.

As to `Cc1ccc(OCCC(=O)NC2CCc3nccn3C2)cc1` (stereo not given), the Percent Effect was -18%.

In the case of `CC(C)c1nc(C2CCCN2CC(=O)N2CCNC2=O)no1` (stereo not given), the Percent Effect was -10.5%.

As to `COc1cccc(S(=O)(=O)NC(=O)COc2c(C)cccc2C)c1`, the Percent Effect was 6.76%.

`Cc1nccnc1N1CCC2(CCCN(C3CCOCC3)C2=O)C1` (stereo not given): the Percent Effect was -27.2%.

With `O=C(c1ccc(F)cc1)N1C[C@H]2CCC[C@@]2(COCc2ccccn2)C1`, the Percent Effect was 3.92%.

On to `O=C(CO)N1CCc2onc(Cn3cccn3)c2C1`, for which the Percent Effect was found to be 7.04%.

As to `Fc1cccc(CN2CCO[C@H]3[C@@H](OCc4ccccn4)CC[C@@H]32)c1`, the Percent Effect was -1.04%.

As to `O=C(NCCN1CCCCCC1=O)c1n[nH]c(=O)c2ccccc12`, the Percent Effect was -6.19%.

Consider `Cc1nn(C)c(C)c1CCC(=O)N1CCCC1Cn1cccn1` (stereo not given), for which the Percent Effect worked out at 2.75%.

In the case of `Cc1cc(C(=O)N2CCC(c3nccn3CCCN(C)C)CC2)no1`, the Percent Effect was -11.8%.

On to `CC(CN1CCC2(CC1)c1nc[nH]c1CCN2S(C)(=O)=O)C(F)(F)F` (stereo not given), for which the Percent Effect is 4.49%.

As to `O=C(c1ccsc1)N1CC(C(=O)N2CCOCC2)C2(CCOCC2)C1` (stereo not given), the Percent Effect was -2.66%.

`CC1(C)OCC(CNC(=O)c2cnn(-c3ccc(Cl)cc3)c2N)O1` (stereo not given): the Percent Effect worked out at 47.4%.

Regarding `CCn1cc(C(=O)NC2CCN(S(C)(=O)=O)CC2)c2ccccc21`, the Percent Effect was -0.257%.

As for `CC1CCCCN1CCNC(=O)c1ccn(-c2ccc(F)cc2)n1` (stereo not given), the Percent Effect was -12.3%.

`COc1cccc(F)c1C(=O)N1C[C@@H](CN(C)CCO)[C@@H](CO)C1`: the Percent Effect is -11.4%.

For the compound `Cc1nc(CN(C)C2CCN(Cc3ccc4c(c3)OCCO4)C2)no1` (stereo not given), the Percent Effect was 5.87%.

Turning to `Cc1c(C2CCCN(C(=O)Cc3ccccn3)C2)n2c(nc1=O)CCC2` (stereo not given), the Percent Effect was -14.2%.
